Inconclusive results are not listed. A number with no mark means an inactive call. Activity calls are given as the source filed them. The call rests on the fitted dose curve; in most records, active means well fitted cell-killing curve with a large enough effect in the repeat runs; inconclusive means weak or mixed curves, or effect the other way; inactive means flat fitted curve, though single readings scatter.
Assay: cAMP Responsive Elements (CRE) small molecule agonists, cell-based qHTS assay: qHTS cell viability counter screen (AID 2060914);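 further: viability read after 3 h of compound exposure; nearly all actives have a fitted effect of over 50% in size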
Conditions: CRE-bla HEK293T viability, CellTiter-Glo luminescence, 5 h; series mostly up to 92.4 µM; activity change, negative = cytotoxicity: at the top concentration
Source text: National Center for Advancing Translational Sciences [NCATS]
Division of Preclinical Innovation [DPI]
U.S. Environmental Protection Agency [EPA]
National Institutes of Environmental Health Sciences [NIEHS]
National Toxicology Program [NTP]
U.S. Food and Drug Administration [FDA]
CREB (cyclic-AMP Responsive Element Binding Protein) is a cellular transcription factor. It binds to certain DNA sequences called cAMP Responsive Elements (CRE) and regulates the transcription of the genes. […] This cell line can be used to find agonists/antagonists of the cyclic AMP signaling pathway. The activation of the report gene under culture conditions can be detected by fluorescence intensity. This cell line has been used to screen the Tox21 10K compound library to identify agonists that induce oxidative stress. The cytotoxicity of the Tox21 compound library against the CRE-bla cell line was tested in parallel by measuring the cell viability using CellTiter-Glo assay (Promega, Madison, WI) in the same wells.
Tox21 Assay Protocol Summary:
CRE-bla Hek 293T cells were suspended in assay medium (DMEM containing 10% dialyzed FBS, 0.1 mM NEAA, 1 mM sodium pyruvate and 25 mM HEPES) and dispensed at 2,000 cells/5 uL /well into 1536-well black wall/clear bottom plates using a Multidrop Combi (ThermoFisher Scientific, Waltham, MA) dispenser. After the assay plates were incubated at 37 C/5% CO2 for 18 hrs, 23 nL of compounds dissolved in DMSO, positive controls or DMSO only was transferred to the assay plate by a pintool workstation (Kalypsys, San Diego, CA). After the plates were incubated at 37 C/5% CO2 for 3 hrs, 1 uL of LiveBLAzer B/G FRET substrate (Invitrogen, Carlsbad, CA) was added to each well using Bioraptr Flying Reagent Dispenser (FRD, Aurora Discovery, San Diego, CA). The plates were incubated at room temperature for 2 h, then fluorescence intensities were measured using an Envision plate reader (PerkinElmer, Shelton, CT) at Excitation 405nm, Emission 460nm and 530nm. The % activity was determined from the ratio of 460nm/530nm. For cell viability readout that measures cytotoxicity, 4 uL /well of CellTiter-Glo reagent was added into the assay plates using Bioraptr FRD. After 30 min incubation at room temperature, the luminescence intensity in the assay plates was measured using a ViewLux (PerkinElmer, Shelton, CT) plate reader.
On the % scale 0 is the no-effect control and ±100 the full control effect.

| Compound | Potency | activity change, negative = cytotoxicity |
| --- | --- | --- |
| Nc1ccc2ccccc2c1 | inactive |  |
| CCOC(=O)NC(C)(C)Cc1ccc(Cl)cc1 |  | 8.64% [at 42.5 µM] |
| CCCCCCCCBr |  | 5.67% |
| CC(C(O)c1ccccc1)N(C)C/C=C/c1ccccc1 (stereo not given) |  | -6.79% [at 42.5 µM] |
| CCN[C@H](C)Cc1cccc(C(F)(F)F)c1 |  | -6.5% |
| N#Cc1ccc(Cl)cc1 |  | -0.671% |
| CCC(C)(C)O |  | -9.76% |
| O=P(O)(O)CCCl | inactive |  |
| CC(C)CCCCCCCOC(=O)c1ccccc1C(=O)OCCCCCCCC(C)C |  | -12.9% |
| CCCCP(CCCC)CCCC |  | 1.19% |
| C=CCN1CC[C@]23CCCC[C@H]2[C@H]1Cc1ccc(O)cc13 |  | -7.52% [at 42.5 µM] |
| Cc1ccn2nc(S(=O)(=O)Nc3c(F)cccc3F)nc2n1 |  | 4.77% |
| CN |  | 6.15% |
| O=C(Cl)/C=C/C(=O)Cl |  | 8.43% |
| CC(=O)Nc1ccc2c(c1)Cc1ccccc1-2 |  | -0.201% |
| COc1cc(OC)nc(Sc2cccc(Cl)c2C(=O)O)n1 |  | 6.39% |
| CC(C)(C)C(O)C(Oc1ccc(-c2ccccc2)cc1)n1cncn1 (stereo not given) |  | 12.4% |
| O=NN1CCCCCC1 |  | 6.05% |
| C=CC1(C)OC(=O)N(c2cc(Cl)cc(Cl)c2)C1=O (stereo not given) | inactive |  |
| CCn1cc[n+](C)c1C | inactive |  |

| Compound | Potency | activity change, negative = cytotoxicity |
| --- | --- | --- |
| Clc1ccc(C(c2ccc(Cl)cc2)C(Cl)(Cl)Cl)cc1 | inactive |  |
| CCCCOCC1CO1 (stereo not given) | inactive |  |
| CC(C)(C)NCC(O)c1ccccc1Cl (stereo not given) |  | 3.79% [at 42.5 µM] |
| C[C@]12CCC(=O)C=C1CC[C@@H]1[C@@H]2CC[C@]2(C)C(=O)CC[C@@H]12 | inactive |  |
| CC(C)CCCCCCOC(=O)c1ccccc1C(=O)OCCCCCCC(C)C | inactive |  |
| C#CCOC(C(=O)OCCN(C)C)(c1ccccc1)c1ccccc1 |  | 10.2% [at 42.5 µM] |
| CC(C)NCC(O)c1ccccc1Cl (stereo not given) |  | -2.5% [at 42.5 µM] |
| O=C([O-])c1ccccn1.O=C([O-])c1ccccn1.O=C([O-])c1ccccn1.[Cr+3] |  | 0.609% |
| CCCC[n+]1ccccc1 | inactive |  |
| ClC1=C(Cl)[C@]2(Cl)[C@H]3[C@H]([C@H]4C=C[C@H]3C4)[C@@]1(Cl)C2(Cl)Cl |  | -21.6% |
| CC(C)CC(N(C)C)C1(c2ccc(Cl)cc2)CCC1 (stereo not given) |  | -11.7% [at 42.5 µM] |
| O=C(O)c1nn(Cc2ccc(Cl)cc2Cl)c2ccccc12 | inactive |  |
| N#CCNCC#N |  | 22.6% |
| COC(=O)C(C)N(C(=O)c1ccco1)c1c(C)cccc1C (stereo not given) |  | 0.499% |
| S=C(SSC(=S)N1CCCCC1)N1CCCCC1 |  | 16% [at 42.5 µM] |
| CCc1cnc(C2=NC(C)(C(C)C)C(=O)N2)c(C(=O)O)c1 (stereo not given) | inactive |  |
| Oc1ccccc1-c1ccccc1 | inactive |  |
| O=[N+]([O-])c1c(Cl)c(Cl)c(Cl)c(Cl)c1Cl | inactive |  |
| CCCCNC(=O)OCC#CI | inactive |  |
| CN1CCC(O)(c2ccc(F)cc2)C(C(=O)c2ccc(F)cc2)C1 (stereo not given) |  | 10.6% [at 42.5 µM] |

— PubChem BioAssay (Tox21)
